A selection: hits, their analogues and other compounds. The true share with any hit is near 4.3%.
NadD block: inhibitors of S. aureus NadD, primary screen, biochemical, colorimetric, uHTS | Nicotinate-nucleotide adenylyltransferase NadD (Staphylococcus aureus N315) | inhibition, % at 20 µM | purified NadD enzyme, colorimetric absorbance read-out | AID 602399, 2012 | actives 0.78% (n = 360,000); in the data active = inhibition above about 26%
FAS TE block: FAS thioesterase domain inhibitors, primary screen, biochemical, fluorescence intensity, uHTS; actives 0.67% (n = 360,000); recombinant FAS-TE, OMFH fluorogenic substrate, fluorescence endpoint; inhibition, % at 15 µM; Fatty acid synthase (Homo sapiens), P49327;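 active = compounds whose normalised, plate-corrected inhibition of enzyme fluorescence in the single-dose primary screen is 50% or more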;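 also: 0% = DMSO with enzyme and 100% = substrate without enzyme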
rCAG binder: binders of r(CAG) RNA repeats, primary screen, biochemical, fluorescence; r(CAG) RNA repeat, TO-PRO-1 dye displacement fluorescence; inhibition, % at 3 µM; actives 1.3% (n = 370,000); AID 651821, 2012;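 active = inhibition above the plate cutoff, the mean of all test compounds on that plate plus 3 SD, cut at about 35% in these data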;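 also: 0% = DMSO alone and 100% = 100 µM mitoxantrone as full dye displacement; higher means more dye released from RNA so lower well fluorescence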
GRIN3A LBD mod: binders of NR3A ligand-binding domain, primary screen, biophysical, differential scanning fluorimetry, uHTS. Glutamate receptor ionotropic, NMDA 3A (GRIN3A) ligand-binding domain. NR3A LBD differential scanning fluorimetry, Tm shift; 0% = protein alone, 100% = glycine-bound protein. Tm shift relative to glycine control, % at 25 µM. actives 2.5% (n = 340,000);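 active = melting temperature shift of at least 10% of the positive control shift, at one fixed dose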
FAS-TE conf: FAS thioesterase domain inhibitors, confirmation, biochemical, fluorescence intensity, single concentration; shares compounds with FAS TE block; inhibition, % at 15 µM; recombinant FAS-TE, OMFH fluorogenic substrate; actives 45% (n = 2,300); AID 624325, 2012;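 active = compounds inhibiting the enzyme by at least 50% at 15 µM in any one of the replicates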;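 also: 0% = enzyme with DMSO only and 100% = wells lacking enzyme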
NadD inh conf: inhibitors of S. aureus NadD, confirmation, biochemical, colorimetric, single concentration; shares compounds with NadD block; purified S. aureus NadD, colorimetric enzyme assay; inhibition, % at 20 µM; actives 13% (n = 2,000); AID 624309, 2012; in the data active = inhibition mostly above about 42%, no sharp cut-off; inactive = mostly below about 42%
rCAG binder conf: small molecules binding CAG repeat RNA – biochemical, fluorescence, confirmation; inhibition, % at 3 µM; actives 70% (n = 4,300); r(CAG) RNA repeat, TO-PRO-1 dye displacement fluorescence; shares compounds with rCAG binder;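 active = inhibition above a per-plate cutoff, the mean inhibition of sample wells plus 3 SD, cut at about 35% in these data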;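 also: loss of TO-PRO-1 fluorescence as compound displaces dye from 1x1 AA loop RNA; 0% = DMSO only wells and 100% = 100 µM mitoxantrone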
dCAG dye counter: displacement of TO-PRO-1 from CAG DNA duplex, counter-screen for rCAG RNA repeat binder project, biochemical, fluorescence, TO-PRO-1 dye, d(CAG) DNA oligo; shares compounds with rCAG binder; d(CAG) DNA oligo TO-PRO-1 dye displacement; inhibition, % at 3 µM; actives 94% (n = 4,300);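 active = inhibition above its plate's cutoff, the mean test-well inhibition plus 3 SD, cut at about 4.8% in these data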;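 also: 0% = DNA dye mix with DMSO and 100% = 100 µM mitoxantrone; hits displace the dye from DNA and so lower well fluorescence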
Numbers without * were called inactive; nt = no result given.

SMILES	NadD block	FAS TE block	rCAG binder	GRIN3A LBD mod	others
COc1cc(/C=C2/C(=O)NC(=O)N(c3ccccc3)C2=O)ccc1O	3.5	-4.0	3.0	-13.9
COc1ccc2nc(-c3ccc(CN4CCC(n5c(=O)[nH]c6ccccc65)CC4)cc3)c(-c3ccccc3)nc2c1	36.7*	76.5*	14.0	nt	FAS-TE conf=10.9;NadD inh conf=20.2
CCOC(=O)[C@]12Cc3cc(C)ccc3[C@H]1N(Cc1ccccc1)C(=O)c1cc(F)c(F)cc12	-2.9	28.1	2.3	nt
NCCc1cc(O)c(O)cc1O	65.4*	1.6	60.5*	-5.5	rCAG binder conf=28.3;dCAG dye counter=14.1*
O=C(N/N=C/c1c(O)n(CCc2ccccc2)c(=O)[nH]c1=O)c1ccccc1O	1.7	19.7	87.3*	5.6	rCAG binder conf=65.3*;dCAG dye counter=25.4*
C=CCn1c(=O)c(C=Nc2cccc([N+](=O)[O-])c2)c(O)n(CCCC)c1=O	1.5	42.5	6.9	-0.6
c1cc2c(cc1NC1=NCCO1)CCCC2	-4.5	-58.5	9.3	-1.7
c1ccc2c(CN3CCN(C4CCCCC4)CC3)c[nH]c2c1	38.3*	-2.6	2.2	-2.5	NadD inh conf=-19.3
COc1ccc(C(c2nnnn2-c2ccc(OC)cc2)N2CCC3(CC2)C(=O)NCN3c2ccccc2)cc1 (stereo not drawn)	12.5	51.9*	8.6	nt	FAS-TE conf=24.3
COC(=O)[C@@]1(Sc2ccc(C)cc2)CC(=O)N(P(=O)(OC)OC)[C@@H]1c1ccccc1	-0.8	-0.6	0.6	nt
Cn1cccc1/C=C1\C(=O)NC(=O)N(Cc2ccccc2Cl)C1=O	9.0	-3.2	45.8*	0.0	rCAG binder conf=10.1;dCAG dye counter=4.1
O=C1NC(=O)N(Cc2ccccc2)C(=O)C1Cc1ccccc1 (stereo not drawn)	-0.8	-5.0	3.1	0.3
O=c1[nH]c2cc(Cl)ccc2n1C1CCN(Cc2ccc(-c3nc4ccc(F)cc4nc3-c3ccccc3)cc2)CC1	nt	nt	10.9	nt
C=CCn1c(O)c(C(C)=NCCN2CCOCC2)c(=O)[nH]c1=O	-4.0	-10.1	3.5	2.9
CC(C)(C)OC(=O)NCCCCC(N)[P+](=O)O (stereo not drawn)	nt	nt	3.3	nt
CC[C@H]1CN2CCC1C[C@H]2[C@H](O)c1ccnc2ccc(OC)cc12 (stereo partly drawn)	48.4*	-1.4	5.8	-1.3	NadD inh conf=-16.3
O=S(=O)(c1cc(Cl)cc(Cl)c1)N1Cc2cc(-c3ccccc3)ccc2-n2nncc2C1	5.4	85.9*	0.5	nt	FAS-TE conf=9.5
COc1ccc(CN2C(=O)NC(=O)/C(=C\c3ccco3)C2=O)cc1	19.3	-1.4	43.1*	-20.1	rCAG binder conf=31.4;dCAG dye counter=12.4*
CCC(c1nnnn1-c1ccc(OC)cc1)N1CCC(n2c(=O)[nH]c3ccccc32)CC1 (stereo not drawn)	-9.1	-3.3	0.7	nt
O=C1CC(=O)N(c2cccc(Br)c2)C(=O)N1	-5.0	-4.2	16.2	-1.0
CCN1C(=O)C(=C2C=C(C)N(Cc3ccco3)C(C)=C2)C(=O)N(CC)C1=S	-2.7	16.7	0.3	-26.7
COc1ccc(CN2C(=O)NC(=O)/C(=C/c3ccc([N+](=O)[O-])s3)C2=O)cc1	45.0*	7.4	93.7*	-11.8	rCAG binder conf=94.0*;dCAG dye counter=71.5*
O=C1CC[C@@]2(O)[C@H]3Cc4ccc(O)c5c4[C@@]2(CCN3CC2CC2)C1O5 (stereo partly drawn)	nt	nt	4.5	nt
COc1cc2c(cc1O)C[C@H]1NCCc3cc4c(c-2c31)OCO4	33.6*	-7.3	21.3	-10.8	NadD inh conf=34.1
NNC(=O)c1nc[nH]c1C(=O)Nc1ccc(Cl)cc1C(=O)c1ccccc1	48.3*	4.5	7.6	0.2	NadD inh conf=23.8
SMILES	NadD block	FAS TE block	rCAG binder	GRIN3A LBD mod	others
O=C(Cc1cc(=O)oc2cc(O)ccc12)NN=Cc1ccc(N(CCCl)CCCl)cc1	54.2*	-7.9	29.6	18.3*	NadD inh conf=49.4*
O=C(CN1C(=O)CN=C(c2ccccc2)c2cc(Cl)ccc21)NC1CCCCC1	nt	nt	6.4	nt
O=C(NCCN1CCC2(CC1)C(=O)NCN2c1ccccc1)c1ccccc1C(F)(F)F	nt	nt	0.7	nt
CS(=O)(=O)N1Cc2cc(Br)ccc2-n2nncc2C1	nt	nt	2.6	nt
COc1ccc(Cn2c(O)c(/C=N/NC(=O)c3ccccc3O)c(=O)[nH]c2=O)cc1	3.8	18.2	90.9*	6.0	rCAG binder conf=76.3*;dCAG dye counter=36.5*
COc1ccc(-n2nnnc2C(c2ccccc2)N2CCC3(CC2)C(=O)NCN3c2ccccc2)cc1 (stereo not drawn)	8.3	14.5	11.4	nt
C=CCn1c(O)c(/C(C)=N/N2CCCCCC2)c(=O)[nH]c1=O	-4.3	-1.6	-6.2	13.9*
CCOc1cccc(N2C(=O)/C(=C/c3ccco3)C(=O)NC2=S)c1	8.6	-0.7	69.3*	-1.0	rCAG binder conf=68.4*;dCAG dye counter=35.2*
CC(C)c1ccc(N2C(=O)NC(=O)/C(=C\C=C\c3ccco3)C2=O)cc1	nt	nt	44.0*	-1.4	rCAG binder conf=31.0;dCAG dye counter=12.5*
O=C(N/N=C/c1c(O)n(Cc2ccccc2)c(=O)[nH]c1=O)c1ccccc1O	0.2	28.6	81.0*	1.7
O=c1[nH]c(=S)[nH]c(O)c1N=Nc1ccc(S(=O)(=O)N2CCc3ccccc32)cc1	48.7*	24.1	63.7*	-1.8	NadD inh conf=69.8*;rCAG binder conf=49.0*;dCAG dye counter=19.2*
CC(C)CCn1c(=O)c(C(=O)Nc2ccccc2S(N)(=O)=O)c(O)c2ccccc21	49.3*	7.6	13.2	4.8	NadD inh conf=23.1
Cc1cccc(C)c1-n1nnnc1C(CCc1ccccc1)N1CCC(n2c(=O)[nH]c3ccccc32)CC1 (stereo not drawn)	30.5*	53.9*	4.4	nt	FAS-TE conf=12.0;NadD inh conf=1.3
O=C(NCCN1CCC2(CC1)C(=O)NCN2c1ccccc1)C(c1ccccc1)c1ccccc1	nt	nt	0.7	nt
O=c1[nH]c2ccccc2n1C1CCN(C(CCc2ccccc2)c2nnnn2-c2ccc3c(c2)OCCO3)CC1 (stereo not drawn)	24.5	88.7*	12.8	nt	FAS-TE conf=16.6

Bioassay records deposited in PubChem BioAssay by several laboratories.
